# Source: PubChem BioAssay (EPA / NIEHS)
# Where “and” joins values, the source holds several entries; their conditions need not be identical. Equal values may be shown once. Results filed as inconclusive are left out. Calls of active or inactive are those of the source. Rule for the calls: active = hit-call score of the fitted dose curve at least 0.9, where 1 is the maximum; inconclusive = response in the unintended direction; inactive = score below 0.9.
# How the values were obtained:
# [1] = ATG_M_19_XSP2: Attagene TRANS-FACTORIAL Multi-Species (XSP2) HepG2 Assay for M32 Transcription Factor (Internal Marker) (AID 2283822)
# In short: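 Internal background marker in a multi-species nuclear receptor TRANS panel: transfected HepG2 cells exposed 24 h, with 3 nM 6-alpha-fluorotestosterone and 1.5 nM norgestrel present. Readout is RT-PCR of reporter transcripts resolved by capillary electrophoresis, gain-of-signal versus DMSO.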
# [2] = system: zebrafish Androgen Receptor (AR), gene 100005148; experiment: ATG_zfAR_XSP2: Attagene TRANS-FACTORIAL Multi-Species (XSP2) HepG2 Assay for zebrafish Androgen Receptor (AR) (AID 2283825);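 note: hits raise reporter mRNA above DMSO so AC50 reflects agonist-type gain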
# Experimental: ATG_XSP2_multi-species_TRANS is a cell-based, multiplexed assay created by modifying the existing Attagene TRANS-FACTORIAL system to include a panel of nuclear receptors from some or all the following species: human (Homo sapiens), mouse (Mus musculus), frog (Xenopus laevis), zebrafish (Danio rerio), chicken (Gallus gallus), and turtle (Chrysemys picta). The ECOTOX-FACTORIAL format uses HepG2, a human liver cell line, with measurements taken at 24 hours after chemical dosing in a 24-well plate. Xsp2 included 3 nM 6-alpha-fluorotestosterone and 1.5 nM norgestrel to stimulate the androgen receptor.ATG_zfAR_XSP2 is one of 29 assay components measured or calculated from the ATG_XSP2_multi-species_TRANS assay. It is designed to make measurements of mRNA induction, a form of inducible reporter, as detected with fluorescence intensity signals by Reverse transcription polymerase chain reaction (RT-PCR) and Capillary electrophoresis technology.The assay endpoint ATG_zfAR_XSP2 was analyzed in the positive analysis fitting direction relative to DMSO as the negative control and baseline of activity. […] Furthermore, this assay endpoint can be referred to as a primary readout, because this assay has produced multiple assay endpoints where this one serves a reporter gene function. […]
# [3] = system: frog Androgen Receptor (AR), gene 399456; experiment: ATG_frAR_XSP2: Attagene TRANS-FACTORIAL Multi-Species (XSP2) HepG2 Assay for frog Androgen Receptor (AR) (AID 2283824);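 note: reporter mRNA from GAL4-UAS units driven by Xenopus AR-Gal4 chimera; actives raise reporter signal above DMSO so AC50 reflects agonist-like induction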
# In short: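 Reporter transcript induction, read by RT-PCR with fluorescent capillary electrophoresis, in human liver HepG2 cells carrying an exogenous Xenopus AR-Gal4 fusion and GAL4-driven reporters; chemical exposure 24 hours, activity scored upward against DMSO controls.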
structure (smiles),measurement,setting,value
CCCCC(CC)COC(=O)c1ccc(O)cc1 (centres undefined),outcome,[1],inactive
same,outcome,[2],inactive
O=c1c(O)c(-c2ccc(O)cc2)oc2cc(O)cc(O)c12,AC50,[3],2.89 µM (active) and 1.82 µM (active)
Oc1ccc2cc(SSc3ccc4cc(O)ccc4c3)ccc2c1,AC50,[3],26.3 µM (active)
